From PubChem BioAssay (EPA / NIEHS)
The source made the active and inactive calls. The calls were made as follows: active = hit-call score of the fitted dose curve at least 0.9, where 1 is the maximum; inactive = score below 0.9.

Assays:
Conditions in all cases: mRNA level, 48 h; actives raise or lower the signal
[1] = read-out: 3-Hydroxy-3-Methylglutaryl-CoA Synthase 2 (HMGCS2), HMGCS2 (gene 3158); assay: LTEA_HepaRG_HMGCS2: Life Technologies and Expression Analysis (LTEA) Assay for 3-Hydroxy-3-Methylglutaryl-CoA Synthase 2 (HMGCS2) using HepaRG (AID 2283504)
Summary of the method: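 Human HepaRG cells in serum-free induction medium were exposed in duplicate for 48 h to 8-point half-log series from 100 uM top in 0.5% DMSO. HMGCS2 mRNA measured by TaqMan qRT-PCR, normalised to ACTB, GAPDH, POLR2A; bidirectional fit versus DMSO.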

HGF (gene 3082) = assay: LTEA_HepaRG_HGF: Life Technologies and Expression Analysis (LTEA) Assay for Hepatocyte Growth Facto (HGF) using HepaRG (AID 2283505)
Summary of the method: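 Differentiated HepaRG cells in serum-free induction medium exposed 48 h in duplicate, 8 half-log concentrations from 100 uM in 0.5% DMSO. HGF mRNA by qRT-PCR, normalised to ACTB, GAPDH, POLR2A; bidirectional fitting.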

[2] = read-out: Insulin Like Growth Factor 1 (IGF1), IGF1 (gene 3479); assay: LTEA_HepaRG_IGF1: Life Technologies and Expression Analysis (LTEA) Assay for Insulin Like Growth Factor 1 (IGF1) using HepaRG (AID 2283506)
Summary of the method: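 Using human HepaRG liver cells, IGF1 transcript induction or suppression is measured 48 h after dosing across eight concentrations capped at 100 uM. Values derive from bidirectional concentration-response fitting with DMSO as baseline.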

[3] = read-out: Intercellular Adhesion Molecule 1 (ICAM1), ICAM1 (gene 3383); assay: LTEA_HepaRG_ICAM1: Life Technologies and Expression Analysis (LTEA) Assay for Intercellular Adhesion Molecule 1 (ICAM1) using HepaRG (AID 2283507)
Summary of the method: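 Differentiated human HepaRG cells in serum-free induction medium exposed 48 h in duplicate to 8 half-log concentrations (top 100 uM, 0.5% DMSO). ICAM1 mRNA quantified by TaqMan qRT-PCR, normalized to ACTB, GAPDH and POLR2A; bidirectional fitting versus DMSO.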

[4] = read-out: Insulin-like growth factor-binding protein 1 (IGFBP1), IGFBP1 (gene 3484); assay: LTEA_HepaRG_IGFBP1: Life Technologies and Expression Analysis (LTEA) Assay for Insulin-like growth factor-binding protein 1 (IGFBP1) using HepaRG (AID 2283508)
Summary of the method: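 HepaRG cells, plated 48 h then switched to serum-free induction medium, exposed in duplicate for 48 h to 8-point half-log series from 100 uM in 0.5% DMSO. mRNA measured by qRT-PCR, normalized to ACTB/GAPDH/POLR2A; bidirectional fit versus DMSO.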

[5] = read-out: Interleukin 6 (IL6), IL6 (gene 3569); assay: LTEA_HepaRG_IL6: Life Technologies and Expression Analysis (LTEA) Assay for Interleukin 6 (IL6) using HepaRG (AID 2283509)
Summary of the method: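 HepaRG, ~100,000 cells/well, 48 h pre-culture; serum-free induction medium; cmpd 8-pt half-log from 100 uM, 0.5% DMSO, duplicate, 48 h. Lysis in RLT, TaqMan qRT-PCR; gain or loss vs DMSO.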

[6] = read-out: Interleukin 6 Receptor (IL6R), IL6R (gene 3570); assay: LTEA_HepaRG_IL6R: Life Technologies and Expression Analysis (LTEA) Assay for Interleukin 6 Receptor (IL6R) using HepaRG (AID 2283510);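 as to AC50: TaqMan qRT-PCR signal normalized to ACTB GAPDH and POLR2A housekeeping genes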
Summary of the method: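 Concentration-response in human liver HepaRG cells: eight concentrations from 100 uM downward by half-logs, 48 h exposure, 0.5% DMSO vehicle. IL6R mRNA change measured by qRT-PCR and fitted in both directions relative to vehicle.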

[7] = read-out: Potassium channel subfamily K member 1 (KCNK1), KCNK1 (gene 3775); assay: LTEA_HepaRG_KCNK1: Life Technologies and Expression Analysis (LTEA) Assay for Potassium channel subfamily K member 1 (KCNK1) using HepaRG (AID 2283511)
Summary of the method: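 Gain or loss of KCNK1 mRNA is the read-out, quantified by qRT-PCR against three housekeeping genes after 48 h chemical treatment of human HepaRG liver cells. Concentrations ran from 100 uM downward in half-log steps, vehicle 0.5% DMSO.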

[8] = read-out: Keratin 19 (KRT19), KRT19 (gene 3880); assay: LTEA_HepaRG_KRT19: Life Technologies and Expression Analysis (LTEA) Assay for Keratin 19 (KRT19) using HepaRG (AID 2283512)
Summary of the method: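 Differentiated HepaRG cells in serum-free induction medium, exposed 48 h in duplicate to 8 half-log concentrations up to 100 uM in 0.5% DMSO. KRT19 mRNA by qRT-PCR, normalized to ACTB, GAPDH, POLR2A; bidirectional fit vs DMSO.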

[9] = read-out: JUN Transcription Factor, JUN (gene 3725); assay: LTEA_HepaRG_JUN: Life Technologies and Expression Analysis (LTEA) Assay for JUN Transcription Factor using HepaRG (AID 2283513)
Summary of the method: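 Human HepaRG liver cells receive test chemicals in 0.5% DMSO for 48 h across an eight-point range topping at 100 uM. Expression changes in JUN are scored in both directions against the DMSO vehicle.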

[10] = read-out: Lipase C (LIPC), LIPC (gene 3990); assay: LTEA_HepaRG_LIPC: Life Technologies and Expression Analysis (LTEA) Assay for Lipase C (LIPC) using HepaRG (AID 2283514)
Summary of the method: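 Read-out is LIPC transcript level by TaqMan qRT-PCR, normalized to three housekeeping genes, after 48 h chemical treatment of human HepaRG liver cells. Curves span eight concentrations topping at 100 uM; activity in either direction scored relative to 0.5% DMSO.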

[11] = read-out: Lipoprotein lipase (LPL), LPL (gene 4023); assay: LTEA_HepaRG_LPL: Life Technologies and Expression Analysis (LTEA) Assay for Lipoprotein lipase (LPL) using HepaRG (AID 2283515)
Summary of the method: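 Read-out is LPL transcript level by qRT-PCR, normalized to three housekeeping genes and fitted bidirectionally against the DMSO control. Human HepaRG cells received chemicals for 48 h at up to 100 uM.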

[12] = read-out: MicroRNA 122 (MIR122), gene 406906; assay: LTEA_HepaRG_MIR122: Life Technologies and Expression Analysis (LTEA) Assay for MicroRNA 122 (MIR122) using HepaRG (AID 2283516); also: the transcript read is the microRNA miR-122
Summary of the method: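 HepaRG, 48 h exposure, 8-pt half-log from 100 uM, 0.5% DMSO; TaqMan qRT-PCR; bidirectional fit vs DMSO.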

[13] = read-out: matrix metalloproteinase-10 (MMP10), MMP10 (gene 4319); assay: LTEA_HepaRG_MMP10: Life Technologies and Expression Analysis (LTEA) Assay for matrix metalloproteinase-10 (MMP10) using HepaRG (AID 2283517)
Summary of the method: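 Gain or loss of MMP10 mRNA is fitted relative to the 0.5% DMSO vehicle. The human hepatic line HepaRG receives a 48-hour serum-free exposure, in duplicate, with a maximum concentration of 100 uM.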

MYC, MYC (gene 4609) = assay: LTEA_HepaRG_MYC: Life Technologies and Expression Analysis (LTEA) Assay for MYC using HepaRG (AID 2283518)
Summary of the method: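 Differentiated HepaRG cells exposed 48 h in serum-free induction medium to 8 concentrations (top 100 uM, half-log steps; 0.5% DMSO), duplicate. MYC mRNA measured by Fluidigm qRT-PCR, normalized to ACTB, GAPDH, POLR2A; bidirectional fit versus DMSO.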

[14] = read-out: matrix metalloproteinase-3 (MMP3), MMP3 (gene 4314); assay: LTEA_HepaRG_MMP3: Life Technologies and Expression Analysis (LTEA) Assay for matrix metalloproteinase-3 (MMP3) using HepaRG (AID 2283519)
Summary of the method: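 HepaRG, human; 48 h dosing, 8 conc. (max 100 uM, half-log), duplicate, 0.5% DMSO. Readout: MMP3 transcript by Fluidigm TaqMan qRT-PCR, ACTB/GAPDH/POLR2A-normalised. Gain or loss fitted vs DMSO.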

[15] = read-out: Paternally Expressed 10 (PEG10), PEG10 (gene 23089); assay: LTEA_HepaRG_PEG10: Life Technologies and Expression Analysis (LTEA) Assay for Paternally Expressed 10 (PEG10) using HepaRG (AID 2283520);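 as to AC50: PEG10 transcript by qRT-PCR normalised to ACTB GAPDH and POLR2A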
Summary of the method: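 Chemicals tested on HepaRG cells for 48 h, highest concentration 100 uM. PEG10 expression assessed by qRT-PCR relative to DMSO control.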

[16] = read-out: Nuclear factor NF-kappa-B p105 subunit (Homo sapiens) (UniProt P19838); assay: LTEA_HepaRG_NFKB1: Life Technologies and Expression Analysis (LTEA) Assay for Nuclear Factor Kappa B Subunit 1 (NFKB1) using HepaRG (AID 2283521)
Summary of the method: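 Differentiated human HepaRG cells in serum-free induction medium with 0.5% DMSO were exposed for 48 h to eight half-log concentrations, top 100 uM, in duplicate. NFKB1 mRNA measured by Fluidigm TaqMan qRT-PCR, normalised to ACTB, GAPDH and POLR2A; bidirectional fit versus DMSO.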

[17] = read-out: Protein phosphatase 2A (PPP2R4), PTPA (gene 5524); assay: LTEA_HepaRG_PPP2R4: Life Technologies and Expression Analysis (LTEA) Assay for Protein phosphatase 2A (PPP2R4) using HepaRG (AID 2283522)
Summary of the method: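 Gene-expression endpoint in HepaRG hepatic cells: 48 h treatment across eight half-log concentrations up to 100 uM in 0.5% DMSO. PPP2R4 mRNA by qRT-PCR, normalized to three endogenous control genes.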

[18] = read-out: Phosphatase and tensin (PTEN), PTEN (gene 5728); assay: LTEA_HepaRG_PTEN: Life Technologies and Expression Analysis (LTEA) Assay for Phosphatase and tensin (PTEN) using HepaRG (AID 2283523)
Summary of the method: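 Read-out is PTEN transcript level by multiplexed TaqMan qRT-PCR after 48 h chemical treatment of human HepaRG cultures in serum-free induction medium. Concentrations spanned 100 uM downward in half-log steps, 0.5% DMSO throughout; activity fitted in both directions against vehicle.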

Sequence of Nuclear factor NF-kappa-B p105 subunit (Homo sapiens) (P19838 whole entry, looked up): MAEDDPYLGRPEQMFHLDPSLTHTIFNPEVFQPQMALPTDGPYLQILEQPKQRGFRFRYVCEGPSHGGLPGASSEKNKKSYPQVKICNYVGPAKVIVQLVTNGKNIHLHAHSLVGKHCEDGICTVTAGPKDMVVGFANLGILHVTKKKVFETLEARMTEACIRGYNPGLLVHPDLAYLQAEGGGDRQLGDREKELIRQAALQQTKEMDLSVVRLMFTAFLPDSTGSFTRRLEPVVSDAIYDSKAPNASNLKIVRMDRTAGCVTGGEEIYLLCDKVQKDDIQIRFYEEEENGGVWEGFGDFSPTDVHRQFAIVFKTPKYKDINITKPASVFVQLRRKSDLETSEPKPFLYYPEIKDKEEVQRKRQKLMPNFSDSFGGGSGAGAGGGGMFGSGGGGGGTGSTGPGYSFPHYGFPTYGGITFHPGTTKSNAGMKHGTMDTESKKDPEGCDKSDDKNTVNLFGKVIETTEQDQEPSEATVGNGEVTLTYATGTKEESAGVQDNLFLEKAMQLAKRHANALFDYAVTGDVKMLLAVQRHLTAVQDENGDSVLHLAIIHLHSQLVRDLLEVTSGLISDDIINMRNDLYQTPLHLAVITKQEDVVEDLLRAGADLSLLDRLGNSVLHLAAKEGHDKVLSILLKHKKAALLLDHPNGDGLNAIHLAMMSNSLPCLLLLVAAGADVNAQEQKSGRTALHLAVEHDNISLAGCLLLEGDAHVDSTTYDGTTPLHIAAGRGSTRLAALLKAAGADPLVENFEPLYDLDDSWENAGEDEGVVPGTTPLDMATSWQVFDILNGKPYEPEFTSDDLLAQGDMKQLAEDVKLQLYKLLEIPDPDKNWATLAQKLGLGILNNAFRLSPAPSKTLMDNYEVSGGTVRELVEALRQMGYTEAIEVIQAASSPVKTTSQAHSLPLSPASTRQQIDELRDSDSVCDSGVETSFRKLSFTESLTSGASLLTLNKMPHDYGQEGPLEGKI

With Cc1nccn1-c1ccc(Sc2cccc(C3(C(N)=O)CCOCC3)c2)cc1 the AC50 [1] was 11 µM (active), the AC50 (HGF (gene 3082)) was 20.6 µM (active) and the AC50 [2] was 7.82 µM (active). For the same compound, the AC50 [3] was 10.7 µM (active), the AC50 [4] was 9.01 µM (active) and the outcome [5] was “inactive”. The AC50 [6] was 13.1 µM (active), the outcome [7] was “inactive” and the AC50 [8] was 6.52 µM (active). The AC50 [9] was 19.4 µM (active), the AC50 [10] was 12.2 µM (active) and the AC50 [11] was 0.913 µM (active). The AC50 [12] was 15.1 µM (active), the AC50 [13] was 17.6 µM (active) and the AC50 (MYC, MYC (gene 4609)) was 9.67 µM (active). For the same compound, the outcome [14] was “inactive”, the AC50 [15] was 2.9 µM (active) and the AC50 [16] was 3.18 µM (active). The AC50 [17] was 27.7 µM (active) and the AC50 [18] was 28 µM (active).
CCCCCCOC(=O)CC(CC(=O)OCCCCCC)(OC(=O)CCC)C(=O)OCCCCCC was tested, and the outcome [1] was “inactive”, the outcome (HGF (gene 3082)) was “inactive” and the outcome [2] was “inactive”. The outcome [3] was “inactive”, the outcome [4] was “inactive” and the outcome [5] was “inactive”. The outcome [6] was “inactive”, the outcome [7] was “inactive” and the outcome [8] was “inactive”. The outcome [9] was “inactive”, the outcome [10] was “inactive” and the outcome [11] was “inactive”. The outcome [12] was “inactive”, the outcome [13] was “inactive” and the outcome (MYC, MYC (gene 4609)) was “inactive”. For the same compound, the outcome [14] was “inactive”, the outcome [15] was “inactive” and the outcome [16] was “inactive”. The outcome [17] was “inactive” and the outcome [18] was “inactive”.
For O=C(O)c1cccc(C[C@@H]2COc3ccc(OCc4nc5cc(F)ccc5s4)cc3[C@@H]2O)c1, the AC50 [1] was 66.8 µM (active), the AC50 (HGF (gene 3082)) was 50 µM (active) and the outcome [2] was “inactive”. For the same compound, the outcome [3] was “inactive”, the outcome [4] was “inactive” and the outcome [5] was “inactive”. The AC50 [6] was 50 µM (active), the outcome [7] was “inactive” and the outcome [8] was “inactive”. The outcome [9] was “inactive”, the outcome [10] was “inactive” and the outcome [11] was “inactive”. For the same compound, the outcome [12] was “inactive”, the outcome [13] was “inactive” and the outcome (MYC, MYC (gene 4609)) was “inactive”. The outcome [14] was “inactive”, the AC50 [15] was 50 µM (active) and the outcome [16] was “inactive”. For the same compound, the outcome [17] was “inactive” and the outcome [18] was “inactive”.
